The values below come from PubChem BioAssay (NCATS).

Inconclusive results are not listed. Where a call stands in place of a potency, no number is given. Activity calls are given as the source filed them. Calls come from the whole dose curve; as a rule, active = well fitted cell-killing curve with a large enough effect; inconclusive = small, poorly fitted or top-dose-only effect, or effect the other way; inactive = no such curve, though single readings can be large or run the other way.
Potency is the fitted concentration of half-maximal effect.

This test in a line: Quantitative High-Throughput drug screen in 47 multiple myeloma cell lines against the NCATS MIPE library collection: KMS28BM_JCRB cell viability assay (AID 1919874). Note: nearly all actives have a fitted effect of over 35% in size. To be noted: CellTiter-Glo ATP, 48 h; series mostly up to 45.8 µM. An outline of the steps:
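qHTS format: cells plated (500/well), pin-dosed with MIPE 4.0 compounds, kept 48 h at 37 °C. Readout was CellTiter-Glo luminescence, median RLU.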
As to `CCN(CCO)CCCC(C)Nc1ccnc2cc(Cl)ccc12` (centres undefined), the Potency entry was “inactive”.
To `O=c1oc2cc(O)ccc2s1` belongs “inactive”; to `Nc1ncn([C@H]2C[C@H](O)[C@@H](CO)O2)c(=O)n1`, “inactive”.
`O=C(O)c1cccc(-c2noc(-c3ccccc3F)n2)c1`: the Potency result is “inactive”.
To `Cc1cc(O)c2c(c1)C(=O)c1cc(O)cc(O)c1C2=O` belongs “inactive”.
As for `N=C(N=C(N)N)N1CCOCC1`, the Potency entry is “inactive”.
For `Cc1ccc(C)c(OCCCC(C)(C)C(=O)O)c1`, the Potency entry was “inactive”.
As for `O=c1ccc2ccc(O)c(O)c2o1`, the Potency result was “inactive”.
In the case of `Cc1cccc(C#Cc2ccccc2)n1`, the Potency result was “inactive”.
Turning to `CC(C)C[C@H](NC(=O)[C@H](Cc1ccccc1)NC(=O)c1cnccn1)B(O)O`, the Potency is 0.0132 µM (active).
To `CCOC(=O)C(C)Oc1cccc2c(=O)n(CC(=O)Nc3ccc4c(c3)OCCO4)ccc12` (centres undefined) belongs “inactive”.
For `N[C@@H](Cc1cc(I)c(Oc2cc(I)c(O)c(I)c2)c(I)c1)C(=O)O`, the Potency result was “inactive”.
To `O=C(O)c1cccnc1Nc1cccc(C(F)(F)F)c1` belongs “inactive”.
Take `COc1cc(Nc2c(C#N)cnc3cc(OCCCN4CCN(C)CC4)c(OC)cc23)c(Cl)cc1Cl`: the Potency is 18.7 µM (active).
To `CCc1nc(N)nc(N)c1-c1ccc(Cl)cc1` belongs “inactive”; to `COc1c(O)cc2c(c1O)[C@@H]1O[C@H](CO)[C@@H](O)[C@H](O)[C@H]1OC2=O`, “inactive”.
To `S=c1nc[nH]c2nc[nH]c12` belongs 1.18 µM (active); to `O=C(O)CCNC(=O)c1ccc(N=Nc2ccc(O)c(C(=O)O)c2)cc1`, “inactive”.
Regarding `Nc1ccc(S(N)(=O)=O)cc1`, the Potency result was “inactive”.
To `Nc1nc(Cl)nc2c1ncn2[C@H]1C[C@H](O)[C@@H](CO)O1` belongs 4.18 µM (active).
The same measure for `CCOC(=O)C1=C(O)C(=O)N(Cc2ccccc2)C1`: “inactive”; for `Nc1nc(N)c(N=O)c(OCC2CCCCC2)n1`: 16.6 µM (active).
As to `NCCCCNCCCN`, the Potency result was “inactive”.
The same measure for `CC1Cc2ccccc2N1NC(=O)c1ccc(Cl)c(S(N)(=O)=O)c1` (centres undefined): 1.05 µM (active).
In the case of `CC1(C)C(=O)N(CCN2CCC(C(=O)c3ccc(F)cc3)CC2)c2ccccc21`, the Potency was 18.7 µM (active).
`CC(C)c1ccc2oc3nc(N)c(C(=O)O)cc3c(=O)c2c1`: the Potency entry was “inactive”.
The same measure for `COc1cc(C(C)=O)ccc1OCCCN1CCC(c2noc3cc(F)ccc23)CC1`: 5.9 µM (active).
In the case of `CC1(C)NC(=O)N(c2ccc([N+](=O)[O-])c(C(F)(F)F)c2)C1=O`, the Potency entry is “inactive”.
The same measure for `Oc1ccc(OCc2ccccc2)cc1`: “inactive”; for `O=C1CCc2ccc(OCCCCN3CCN(c4cccc(Cl)c4Cl)CC3)cc2N1`: “inactive”.
To `Clc1ccc2c(N3CCN(CCCN4CCN(c5ccnc6cc(Cl)ccc56)CC4)CC3)ccnc2c1` belongs “inactive”; to `C[C@H](Cc1ccc(O)c(O)c1)[C@@H](C)Cc1ccc(O)c(O)c1`, 23.5 µM (active).
To `O=C(NCC1CCCCN1)c1cc(OCC(F)(F)F)ccc1OCC(F)(F)F` (centres undefined) belongs 18.7 µM (active); to `Cc1nc2n(c(=O)c1CCN1CCC(c3noc4cc(F)ccc34)CC1)CCCC2`, “inactive”.
